From PubChem BioAssay (Tox21)
Several values for one entry are separate records, joined by “and”; a condition that tells them apart may be missing. Equal entries are not always repeated. Records with an inconclusive call do not appear. Entries that show only a call come without a potency. Activity calls are given as the source filed them. Calls follow the shape of the dose curve; as a rule, active = well fitted cell-killing curve with a large enough effect in the repeat runs; inconclusive = weak or mixed curves, or effect the other way; inactive = no such curve, though single readings can be large or run the other way.

assay: qHTS assay to identify small molecule antagonists of the glucocorticoid receptor (GR) signaling pathway - cell viability counter screen (AID 720693); conditions: GR-bla HeLa viability, CellTiter-Glo luminescence, 18 h, with 5 nM dexamethasone present; series mostly up to 58.5 µM; also: nearly all actives have a fitted effect of over 55% in size
From the text: National Center for Advancing Translational Sciences [NCATS]
NIH Chemical Genomics Center [NCGC]
U.S. Environmental Protection Agency [EPA]
National Institutes of Environmental Health Sciences [NIEHS]
National Toxicology Program [NTP]
U.S. Food and Drug Administration [FDA]
The Glucocorticoid receptor (GR) is one of the members of the nuclear receptor family of ligand-dependent transcription factors. GR plays a critical role in carbohydrate, protein and lipid metabolisms and programmed cell death. CellSensor GR-bla HeLa cell line (Invitrogen) contains a beta-lactamase reporter gene under the control of the glucocorticoid response element stably integrated into HeLa cells, a cervical cancer cell line that expresses glucocorticoid receptor. The activation of the reporter gene under culture conditions can be detected by fluorescence intensity. This cell line has been used to screen the Tox21 10K compound library and to identify the compounds that inhibit the GR signaling. The cytotoxicity of the Tox21 compound library against the GR-bla HeLa cell line was tested in parallel by measuring the cell viability using CellTiter-Glo assay in the same wells.
Tox21 Assay Protocol Summary:
The GR-bla HeLa cells were dispensed at 1500 cells/5 ul/well in 1536-well black wall/clear bottom plates using a Multidrop Combi (ThermoFisher Scientific, Waltham, MA) dispenser. After the assay plates were incubated at a 37 C/5% CO2 incubator for 4 hours, 23 nL of compounds dissolved in DMSO, positive controls or DMSO only was transferred to the assay plate by a pintool station (Kalypsys, San Diego, CA), followed by addition of 1 uL of dexamethasone (5 nM, final concentration in the well). The plates were incubated at 37 C for 18 hours. After 1 uL of LiveBLAzerTM B/G FRET substrate was added using a Flying Reagent Dispenser (Aurora Discovery, San Diego, CA), the plates were incubated at room temperature (RT) for 2 hours, and fluorescence intensity was measured by an Envision plate reader (PerkinElmer, Shelton, CT). After measurement of bla assay, 3 ul CellTiter-Glo (Promega, Madison, WI) was added to measure the cytotoxicity and the plates were then incubated at RT for 30 min. The luminescence was measured using a ViewLux (Perkin Elmer) plate reader.
Potency is read from the fitted curve at half-maximal effect.

Row | SMILES | Potency
1 | CCCCCCCCCCCCCC[N+](C)(C)C | 13.4 µM (active) and 29.9 µM (active) and 13.8 µM (active)
2 | CCCCC(CC)CN1CN(CC(CC)CCCC)CC(C)(N)C1 (stereo not given) | inactive
3 | c1ccc(SSc2ccccc2)cc1 | inactive
4 | COc1cccc(OC)c1C(=O)O | inactive
5 | CC(C)(C)c1ccc(C(O)CCCN2CCC(C(O)(c3ccccc3)c3ccccc3)CC2)cc1 (stereo not given) | inactive
6 | Cc1ccc(O)c(O)c1 | 53.4 µM (active)
7 | CCO[Si](OCC)(OCC)OCC | inactive
8 | C1CCC(SSC2CCCCC2)CC1 | inactive
9 | Cc1c(C)c2c(c(C)c1O)CC[C@@](C)(CCC[C@H](C)CCC[C@H](C)CCCC(C)C)O2 | inactive
10 | CCCCCCCCCCCCCCCC[N+](C)(C)CC | 13.4 µM (active) and 17.4 µM (active)
11 | Oc1c(I)cc(Cl)c2cccnc12 | inactive
12 | CCCCCCCC/C=C\CCCCCCCCN | inactive
13 | CCN1C(=O)c2ccccc2C1Nc1ccc(OCCN2CCCCC2)cc1 (stereo not given) | inactive
14 | c1cnccn1 | inactive
15 | CC(C)(C)c1csc(-c2cc3cc(OCc4ccccc4CC(=O)O)ccc3o2)n1 | 49 µM (active)
16 | CC1=CCC(=C(C)C)CC1 | inactive
17 | COC(=O)c1ccccc1OC | inactive
18 | C=CCn1c(=O)n(CC=C)c(=O)n(CC=C)c1=O | inactive
19 | CCC(CC)(CC(=O)Nc1cccc(/C=C/c2nc(C3CCC3)cs2)c1)C(=O)O | inactive
20 | Cc1cc(-n2nc3ccc(Cl)cc3n2)c(O)c(C(C)(C)C)c1 | inactive

Row | SMILES | Potency
21 | CCC(CC)C(C)CCOC(C)=O (stereo not given) | inactive
22 | COC(=O)c1ccccc1C | inactive
23 | O=c1[nH]c(=O)n([C@H]2C[C@H](O)[C@@H](CO)O2)cc1F | inactive
24 | CCc1ccc(Br)cc1 | inactive
25 | CC(=O)[C@H]1CC[C@H]2[C@@H]3CCC4=CC(=O)CC[C@]4(C)[C@H]3CC[C@]12C | 3.87 µM (active)
26 | O=C1NC(=O)[C@@H]2CC=CC[C@H]12 | inactive
27 | Cc1cc(C(C)(C)C)cc(C)c1CC1=NCCN1 | inactive
28 | O=C(O)CCN(C1(C(=O)NO)CCCC1)S(=O)(=O)c1ccc(Oc2ccc(F)cc2)cc1 | inactive
29 | Cc1ccc(-c2ccccc2)cc1 | inactive
30 | Clc1nnc(Cl)c2ccccc12 | inactive
31 | O=C(O)[C@H](O)[C@@H](O)[C@H](O[C@@H]1O[C@H](CO)[C@H](O)[C@H](O)[C@H]1O)[C@H](O)CO | inactive
32 | O=C(Oc1ccccc1)Oc1ccccc1 | inactive
33 | CN(C)Cc1ccccc1O | inactive
34 | O=S(=O)(O)c1ccccc1/C=C/c1ccc(-c2ccc(/C=C/c3ccccc3S(=O)(=O)O)cc2)cc1 | inactive
35 | CCCCC(CC)COC(=O)CCCCC(=O)OCc1ccccc1 (stereo not given) | inactive
36 | CCCC(=O)OCCc1ccccc1 | inactive
37 | c1ccsc1 | inactive
38 | CC/C=C\CCCCCO | inactive
39 | O=C1CCCCCCCCCCCCCCCO1 | inactive
40 | NC(=O)c1cccc([N+](=O)[O-])c1 | inactive
